Hit rate of the full screen: of about 16,000 compounds, about 2,600 (16%) were called active. Roughly 20% stayed inconclusive and do not appear here. Calls come from the whole dose curve; as a rule, active = well fitted curve in the direction sought with a large enough effect; inconclusive = small, poorly fitted or top-dose-only effect, or effect the other way; inactive = no such curve, though single readings can be large or run the other way. These entries were drawn from the full list.
target: Cytochrome P450 2D6 (Homo sapiens) (UniProt P10635); assay: Cytochrome panel assay with activity outcomes; settings: recombinant CYP, pro-luciferin dealkylation, luminescence, p450-cyp2d6; series mostly up to 57.1 µM
Sequence (P10635 whole entry, looked up): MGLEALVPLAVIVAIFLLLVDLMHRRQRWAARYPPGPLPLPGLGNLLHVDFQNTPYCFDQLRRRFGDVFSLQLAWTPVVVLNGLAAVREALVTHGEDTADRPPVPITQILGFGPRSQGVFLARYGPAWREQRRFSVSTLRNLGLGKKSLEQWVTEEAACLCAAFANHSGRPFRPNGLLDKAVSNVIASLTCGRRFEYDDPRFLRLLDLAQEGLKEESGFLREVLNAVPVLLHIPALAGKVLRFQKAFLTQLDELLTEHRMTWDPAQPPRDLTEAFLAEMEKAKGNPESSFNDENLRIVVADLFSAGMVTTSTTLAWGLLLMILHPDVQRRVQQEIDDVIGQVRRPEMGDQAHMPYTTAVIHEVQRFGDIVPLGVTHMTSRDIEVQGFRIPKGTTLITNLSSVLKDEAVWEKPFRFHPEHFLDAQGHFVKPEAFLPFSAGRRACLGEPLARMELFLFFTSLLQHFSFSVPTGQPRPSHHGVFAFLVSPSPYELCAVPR

Compound	AC50
O=c1c(-c2ccc(F)cc2)nc2cnc(N3CCOCC3)nc2n1C[C@H]1CCCO1	inactive
CN(C)Cc1ccccc1-c1nccc(Nc2ccc(F)cc2)n1	10000 nM (active)
COc1ncc2nc(-c3cccs3)c(=O)n(-c3ccccc3)c2n1	inactive
Cc1c(NC(=O)Cn2ccc([N+](=O)[O-])n2)c(=O)n(-c2ccccc2)n1C	inactive
O=C(Cn1nnc2ccccc21)N1CCCCC1	inactive
Cn1c(SC2=CS(=O)(=O)c3ccccc32)nc2ccccc21	inactive
Cc1cc(-c2c(C)[nH]n(-c3ccccc3)c2=O)n(-c2ccccc2)n1	inactive
COc1ccc(-c2nc3cnc(N4CCN(C)CC4)nc3n(CCC#N)c2=O)cc1	inactive
COC(=O)c1cccc(C(=O)Nc2ccc(C)cc2)n1	inactive
O=C(Oc1ccccc1)N1CCC2(CC1)CCN(c1ccccn1)CC2	inactive
CN(C)c1ncc2nc(-c3ccccc3)c(=O)n(Cc3ccc(F)cc3)c2n1	inactive
CCN1CCCC1CNC(=O)C(=O)Nc1ccc(OC)cc1 (stereo not given)	inactive
COc1ccc(CNc2ncncc2-c2ccccc2C(F)(F)F)c(OC)c1	398 nM (active)
COc1cc(NC(=S)NC(=O)c2c(OC)cccc2OC)ccc1NC(=O)c1cccs1	inactive
COC(=O)c1cc(NC(=O)CC2NC3CCCCC3NC2=O)cc(C(=O)OC)c1 (stereo not given)	inactive
CC(C)(C)C(=O)NC(c1ccc(Cl)cc1)[C@]1(C)C[C@H]1C1CCCCC1 (stereo not given in full)	inactive
C[C@@H](C(=O)Nc1ccc2ccccc2c1)[C@H]1C[C@]1(C)[C@H](NP(=O)(c1ccccc1)c1ccccc1)c1ccccc1	794 nM (active)
CN(C)c1ncc2nc(-c3cccs3)c(=O)n(-c3ccccc3)c2n1	inactive
COC(=O)c1ccc(-n2cncn2)c(F)c1	inactive
COc1ccc(Oc2c(Cl)cnn(-c3ccccc3)c2=O)cc1	inactive
Cn1cccc1CC(=O)N/N=C\c1cccs1	inactive
Cc1cc(OC(=O)c2ccc(Cl)cc2)cc(=O)n1C	inactive
CCC(Sc1nc2n[nH]c(C)c2c(=N)n1-c1cccc(Cl)c1)C(=O)NCCOC (stereo not given)	inactive
O=C(Nc1nnc(C2CC2)s1)c1ccncc1	inactive
O=C(Nc1ccccc1)c1cc(-c2ccccc2Cl)no1	inactive
CC(=O)N(NC(=O)c1ccccc1Cl)C1CC(=O)N(c2ccc(C)cc2)C1=O (stereo not given)	inactive
O=C(c1cccc(F)c1)N1CCC2(CCCN(c3cccc(-c4ccccc4)c3)C2)CC1	inactive
O=C(c1ccco1)N1CCC2(CC1)CN(C(c1ccccc1)c1ccccc1)C2	1260 nM (active)
O=C(c1cnccn1)N1CCC[C@@]2(CCN(c3ncccn3)C2)C1	inactive
Cc1ccc(OCC(=O)NNC(=O)C2CCN(c3ncccn3)CC2)cc1	inactive
